According to PubChem BioAssay AID1159580 (chemical genetic matrix, 2015):
Where “and” joins values, the source holds several entries; their conditions need not be identical. Equal values may be shown once. Among all 5,500 compounds or so, about 2,000 (36%) were called active. Inconclusive results (about 18%) are left out. No stated cut-off is given here; in the data, active means normalized growth mostly below about 0.91 (no sharp cut-off); inconclusive means no clear call, values can overlap the other calls; inactive means mostly above about 0.92. Some of the results follow.

Experiment: chemical genetic growth profiling, strain panel (AID 1159580);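 further: tested at 20 µM; growth read once vehicle control cultures reached saturation at 30 °C; 1 = growth at the plate median or of vehicle wells; lower values mean less growth of the strain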
Settings: S. cerevisiae deletion strains, growth OD

Measured: normalized growth

CCOC(=O)c1c(C)cc(O)c(C=O)c1O
inactive: locus YBR021W, strain FUR4, hits give low values 0.851 | locus YDR195W, strain ref2 0.908
active: locus YAL013W, strain DEP1, hits give low values 0.271 | locus YAL021C, strain ccr4, hits give low values 0.615 | locus YAL026C, strain drs2, hits give low values 0.212 | locus YAL030W, strain snc1, hits give low values 0.725 | locus YBL061C, strain skt5, hits give low values 0.642 | locus YBR009C, strain hhf1, hits give low values 0.592 | locus YBR023C, strain chs3, hits give low values 0.619 | locus YBR171W, strain sec66, hits give low values 0.776 | locus YBR229C, strain ROT2, hits give low values 0.541 | locus YBR231C, strain swc5, hits give low values 0.548 | locus YBR279W, strain paf1, hits give low values 0.66 | locus YCL011C, strain gbp2, hits give low values 0.616 | locus YCL016C, strain dcc1, hits give low values 0.714 | locus YCL029C, strain bik1, hits give low values 0.144 | locus YCL061C, strain MRC1, hits give low values 0.624 | locus YCL069W, strain vba3, hits give low values 0.531 | locus YCR088W, strain abp1, hits give low values 0.832 | locus YDL005C, strain med2, hits give low values 0.903 | locus YDL035C, strain GPR1, hits give low values 0.21 | locus YDL040C, strain nat1, hits give low values 0.86 | locus YDL074C, strain BRE1, hits give low values 0.156 | locus YDL101C, strain DUN1, hits give low values 0.16 | locus YDL134C, strain PPH21, hits give low values 0.249 | locus YDL185W, strain tfp1, hits give low values 0.0651 | locus YDL192W, strain arf1, hits give low values 0.202 | locus YDR001C, strain nth1, hits give low values 0.841 | locus YDR069C, strain doa4, hits give low values 0.516 | locus YDR101C, strain arx1, hits give low values 0.181 | locus YDR137W, strain rgp1, hits give low values 0.202 | locus YDR150W, strain NUM1, hits give low values 0.436 | locus YDR159W, strain sac3, hits give low values 0.413 | locus YDR162C, strain NBP2, hits give low values 0.0543 | locus YDR297W, strain sur2, hits give low values 0.609 | locus YDR318W, strain mcm21, hits give low values 0.142 | locus YDR334W, strain swr1, hits give low values 0.619 | locus YDR335W, strain msn5, hits give low values 0.623 | locus YDR388W, hits give low values 0.213 | locus YDR392W, strain spt3, hits give low values 0.135 | locus YDR502C, strain sam2, hits give low values 0.185 | locus YEL003W, strain gim4, hits give low values 0.582 | locus YEL037C, strain rad23, hits give low values 0.71 | locus YEL061C, strain CIN8 (second series), hits give low values 0.643 | locus YEL061C, strain CIN8, hits give low values 0.153 | locus YER015W, strain faa2, hits give low values 0.516 | locus YER016W, strain bim1, hits give low values 0.768 | locus YER110C, hits give low values 0.295 | locus YER111C, strain swi4, hits give low values 0.278 | locus YER155C, strain BEM2 (second series), hits give low values 0.409 | locus YER155C, strain BEM2, hits give low values 0.178 | locus YER167W, strain BCK2, hits give low values 0.105 | locus YFR010W, strain ubp6, hits give low values 0.681 | locus YGL078C, strain dbp3, hits give low values 0.57 | locus YGL086W, strain mad1, hits give low values 0.186 | locus YGL167C, strain pmr1, hits give low values 0.842 | locus YGL173C, strain kem1, hits give low values 0.27 | locus YGL227W, strain vid30, hits give low values 0.821 | locus YGL240W, strain doc1, hits give low values 0.503 | locus YGL248W, strain PDE1, hits give low values 0.236 | locus YGL253W, strain hxk2, hits give low values 0.283 | locus YGR078C, strain PAC10, hits give low values 0.103 | locus YGR135W, strain pre9, hits give low values 0.119 | locus YGR229C, strain SMI1, hits give low values 0.0734 | locus YGR252W, strain gcn5, hits give low values 0.303 | locus YHR013C, strain ard1, hits give low values 0.506 | locus YHR027C, strain rpn1, hits give low values 0.405 | locus YHR030C, strain SLT2, hits give low values 0.064 and 0.117 | locus YHR079C, strain IRE1 (second series), hits give low values 0.16 | locus YHR079C, strain IRE1, hits give low values 0.138 | locus YHR094C, strain hxt1, hits give low values 0.231 | locus YHR129C, strain ARP1, hits give low values 0.187 | locus YHR142W, strain chs7, hits give low values 0.345 | locus YHR200W, strain rpn10, hits give low values 0.484 | locus YIL066C, strain RNR3, hits give low values 0.167 | locus YIL073C, strain SPO22, hits give low values 0.211 | locus YIL125W, strain kgd1, hits give low values 0.471 | locus YIR030C, strain dcg1, hits give low values 0.196 | locus YJL092W, strain hpr5, hits give low values 0.756 | locus YJL095W, strain BCK1 (second series), hits give low values 0.381 | locus YJL095W, strain BCK1, hits give low values 0.0697 and 0.127 | locus YJL115W, strain asf1, hits give low values 0.784 | locus YJL129C, strain trk1, hits give low values 0.613 | locus YJL134W, strain LCB3, hits give low values 0.535 | locus YJL154C, strain vps35, hits give low values 0.774 | locus YJL164C, strain tpk1, hits give low values 0.587 | locus YJL166W, strain qcr8, hits give low values 0.449 | locus YJL168C, strain set2, hits give low values 0.534 | locus YJL187C, strain SWE1 (second series), hits give low values 0.15 | locus YJL187C, strain SWE1, hits give low values 0.625 | locus YJR043C, strain POL32, hits give low values 0.209 | locus YJR066W, strain TOR1, hits give low values 0.091
